# High-throughput results from PubChem.
# RORg inh: qHTS for inhibitors of ROR gamma transcriptional activity; 310,000 compounds, 5.4% hits; Potency, µM (series often up to 53.6 µM), hits mostly inhibitors; Drosophila S2 Gal4-RORgamma UAS-luciferase reporter, 20 h; Nuclear receptor ROR-gamma (Mus musculus), P51450; note: nearly all actives have a fitted effect of over 60% in size
#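 Read-out: Photinus luciferase luminescence; inhibitors lower reporter signal. Insect Schneider cells with Gal4-ROR gamma fusion under metallothionein promoter, UAS reporter; 700 uM final copper sulfate induction, 20 hr, ambient temperature.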
# ELG1 repair inh: qHTS screen for small molecules that inhibit ELG1-dependent DNA repair in human embryonic kidney (HEK293T) cells expressing luciferase-tagged ELG1 | HEK293T ELG1-luciferase reporter, luminescence, 16 h; DNA damage induced by 5-fluorouridine | Potency, µM (highest dose often 46.1 µM), most hits filed as inhibitors | 330,000 compounds, 2.3% hits | AID 504467, 2011; note: nearly all actives have a fitted effect of over 55% in size
#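 Quantitative HTS, concentration-response format. 2,000 cells/well co-treated with 5-fluorouridine and compound, 16 hr in 5% CO2 at 37 °C; ONE-Glo luminescence read after 30 min.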
# 12-LOX inh: Primary qHTS assay for inhibitors of human arachidonate 12S-lipoxygenase (ALOX12): Round 2; Polyunsaturated fatty acid lipoxygenase ALOX12 (Homo sapiens), P18054; purified 12hLO, xylenol orange hydroperoxide absorbance; Potency, µM (doses to about 108 µM), usual class: inhibitors; AID 1671190, 2021; 580,000 compounds, 1.1% hits
# Target sequence (P18054 whole entry, looked up): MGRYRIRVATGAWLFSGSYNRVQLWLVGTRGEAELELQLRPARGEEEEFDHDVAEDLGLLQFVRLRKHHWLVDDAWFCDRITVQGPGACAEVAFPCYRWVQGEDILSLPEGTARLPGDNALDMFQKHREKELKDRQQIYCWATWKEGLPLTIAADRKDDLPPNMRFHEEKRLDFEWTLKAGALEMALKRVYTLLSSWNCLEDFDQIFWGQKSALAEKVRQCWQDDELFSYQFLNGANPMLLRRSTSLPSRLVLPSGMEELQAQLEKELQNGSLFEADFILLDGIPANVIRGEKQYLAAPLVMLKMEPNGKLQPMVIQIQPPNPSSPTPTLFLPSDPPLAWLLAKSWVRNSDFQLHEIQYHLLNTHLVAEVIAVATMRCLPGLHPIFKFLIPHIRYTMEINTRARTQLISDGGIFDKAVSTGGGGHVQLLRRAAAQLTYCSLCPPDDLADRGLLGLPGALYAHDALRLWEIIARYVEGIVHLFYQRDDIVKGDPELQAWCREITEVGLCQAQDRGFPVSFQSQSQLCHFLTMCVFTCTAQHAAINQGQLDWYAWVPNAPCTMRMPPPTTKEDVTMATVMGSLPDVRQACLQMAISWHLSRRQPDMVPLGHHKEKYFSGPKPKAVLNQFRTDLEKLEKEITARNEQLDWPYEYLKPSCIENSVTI
#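 Purified human 12hLO (150 nM final) in 25 mM Hepes, 0.01% Triton X-100, pH 7.0 was preincubated 15 min at room temperature with compound. Then 40 uM arachidonic acid was added, 30 min. Hydroperoxide was read by Fe-XO absorbance ratio 573/405 nm.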
# VP16 counter: VP16 counterscreen qHTS for inhibitors of ROR gamma transcriptional activity; 310,000 compounds, 3.5% hits; AID 2546, 2010; Drosophila S2 Gal4-VP16 UAS-luciferase, luminescence, 20 h; Potency, µM (top dose mostly 53.6 µM), most hits filed as inhibitors;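 note: Gal4-VP16 expression switched on by copper sulfate through the metallothionein promoter; nearly all actives have a fitted effect of over 50% in size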
# DT40 TDP1 no CPT: qHTS for Inhibitors of human tyrosyl-DNA phosphodiesterase 1 (TDP1): qHTS in cells in absence of CPT; DT40 Tdp1-/- hTDP1 cells, no CPT, ATP luminescence, 48 h; Potency, µM (series often up to 46.2 µM), most hits filed as inhibitors; 420,000 compounds, 15% hits; note: nearly all actives have a fitted effect of over 55% in size
#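 No-CPT arm: Tdp1-/-;hTDP1 DT40 cells (400/well) plus compounds, incubated ≥48 hr at 37 °C. Readout CellTiter-Glo luminescence.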
# DT40 TDP1 CPT: qHTS for Inhibitors of human tyrosyl-DNA phosphodiesterase 1 (TDP1): qHTS in cells in presence of CPT | Potency, µM (highest dose often 46.2 µM), most hits filed as inhibitors | 420,000 compounds, 12% hits | chicken DT40 Tdp1-/-;hTDP1 cells + 20 nM CPT, ATP luminescence, 48 h | AID 686979, 2013; note: nearly all actives have a fitted effect of over 55% in size
#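 Chicken DT40 Tdp1-/- cells stably complemented with human TDP1 were seeded at 400 cells/well in medium containing 20 nM camptothecin, exposed to pin-transferred compounds, and grown at 37 °C for at least 48 hr. Viability was read as ATP luminescence.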
# A number is an active result; - = inactive; ? = inconclusive; . = not tested or not shown; ! = a repeat was not active; [ ] = another dose, or the depositor's remark. The list is not random: actives were taken first. Their share in the collection is about 15%. Calls come from the whole dose curve; as a rule, active = well fitted curve in the direction sought with a large enough effect; inconclusive = small, poorly fitted or top-dose-only effect, or another doubt; inactive = no such curve, though single readings can be large; an effect the other way counts as inactive or inconclusive.
SMILES,RORg inh,ELG1 repair inh,12-LOX inh,VP16 counter,DT40 TDP1 no CPT,DT40 TDP1 CPT
CCCNC(=O)C(C)n1nc(C)c2c(C)n(-c3ccccc3)nc2c1=O (centres undefined),.,.,-,.,-,-
CCOC(=O)N1CCN(C(=O)CSc2nc3c(cnn3-c3ccc(Cl)cc3)c(=O)[nH]2)CC1,-,?,-,-,26µM,21µM
COc1ccc(N2CCN(C(CNC(=O)C(=O)NCc3ccc4c(c3)OCO4)c3ccco3)CC2)cc1 (centres undefined),-,7.3µM,-,-,-,?
C=CCOc1ccc(C2N3CC4(CC)CN2CC(CC)(C3)C4=O)cc1 (centres undefined),-,-,-,-,?,?
CCOCCCNC(=O)C1Cn2cccc2C(=O)N1 (centres undefined),.,.,-,.,.,.
CCCc1ccc(Oc2cn[nH]c2-c2ccc(O)c(C)c2O)cc1,?,-,?,?,?,18.4µM
O=S(=O)(NCC1CN(Cc2ccccc2)CCO1)c1cccc(F)c1 (centres undefined),.,.,-,.,.,.
COC(=O)CSc1ncn(-c2nc(NC(C)C)nc(N(C)C)n2)n1,.,.,-,.,.,.
CCc1ccc(OCC(=O)N(Cc2cccs2)c2ccc(Cl)cc2)cc1,.,.,-,.,?,?
COc1ccc(C(CC(=O)Nc2ccc(F)c(Cl)c2)N2Cc3ccccc3C2=O)cc1OC (centres undefined),.,.,-,.,15µM,?
COc1ccc2cc(CN(C)C(=O)CNC(=O)c3ccc(Cl)cc3Cl)ccc2c1,.,.,-,.,.,.
CCOC(=O)c1ccccc1NC(=O)CN(c1ccccc1C)S(C)(=O)=O,-,-,-,-,16µM,?
Cc1csc(NC(=O)C2=NN(c3ccccc3)C(=O)CC2)n1,-,-,-,-,-,-
Cc1ccc(Oc2ncc(-c3ccc(Cl)cc3)cn2)cc1,-,-,-,-,-,-
CCn1ncc(C(=O)N2CCCn3ccnc3C2c2cnn(C)c2)c1C (centres undefined),.,.,-,.,.,.
O=C1/C(=C/c2ccco2)SC(=S)N1C1CCS(=O)(=O)C1 (centres undefined),-,-,?,-,16µM,15µM
Cc1ccc(C)c(-n2c(Cc3cccs3)n[nH]c2=S)c1,7.1µM,-,?,3.2µM,?,?
CC(C)NC(=O)C[C@@H]1C[C@H]2O[C@H](CNC3CCC(F)(F)CC3)[C@@H](O)[C@H]2O1,.,.,-,.,.,.
O=C(NC(c1ccc(Cl)cc1)c1cnccn1)C1CCN(CCCOc2ccccc2)CC1 (centres undefined),.,.,?,.,21µM,23µM
COc1ccccc1C(O)c1nc(Nc2ccc(Cl)cc2F)n[nH]1 (centres undefined),.,.,-,.,.,.
Cc1cccc[n+]1CCCCCCCCCC[n+]1ccccc1C,-,?,14µM!,-,-,?
COc1ccc(OC)c(C2=Nn3c(nnc3-c3cccc(OC)c3OC)SC2)c1,-,.,.,-,.,.
CCOc1ccc(NC(=O)Cc2cccc3ccccc23)c2cccnc12,.,.,-,.,.,.
CC(C)(C)OC(=O)C[C@H]1C/C=C\C[C@@H](CC(=O)N(CCO)Cc2ccccc2)C(=O)NC[C@@H](c2ccccc2)OC1=O,.,?,-,.,18µM,?
Oc1ccc(Cl)cc1C1=NNC(c2ccc(Cl)cc2)C1 (centres undefined),8.9µM,?,?,16µM,13µM,23µM
SMILES,RORg inh,ELG1 repair inh,12-LOX inh,VP16 counter,DT40 TDP1 no CPT,DT40 TDP1 CPT
Cc1ccc(N=Nc2c(C)[nH]n(-c3ccccc3)c2=O)cc1Br,-,-,-,?,-,-
Cc1ccc(-c2c[n+](Cc3cccc(Cl)c3)c3n2CCC3)cc1,?,10µM,?,-,0.52µM,0.92µM
O=C(CC12CC3CC(CC(C3)C1)C2)Nc1ccccc1N1CCOCC1,-,-,-,-,10.3µM,?
COc1ccc(C(=O)c2[nH]c(N)c(C(=O)NCCc3c[nH]c4ccccc34)c2-c2ccc(Cl)c(F)c2)cc1,.,.,-,.,18.4µM,?
CC(=O)c1c(C)[nH]c(C(=O)CSc2nc3ccccc3n2C)c1C,-,?,-,?,9.2µM,14.6µM
COc1ccc(NC(=O)CN(c2ccc([N+](=O)[O-])cc2)S(=O)(=O)c2ccccc2)c(OC)c1,-,-,-,-,?,?
COCCNC(=S)N/N=C(\C)c1cc2ccccc2o1,5µM,?,?,4.5µM,18µM,?
CCN(CCCNC(=O)c1cc2c(=O)[nH]c3ccc(C)cc3c2s1)Cc1ccccc1,.,.,?,.,4.6µM,7.3µM
COc1ccccc1CNc1nc(-c2ccco2)nn1S(=O)(=O)c1ccccc1,.,.,-,.,.,.
CCc1noc(-c2cn(C3CCN(C(=O)c4ccc(OC)c(F)c4)C3)nn2)n1 (centres undefined),.,.,-,.,.,.
Cc1ccc(C(=O)NCC(=O)N(C)CC(=O)Nc2ccc(Cl)cc2)s1,.,.,-,.,.,.
Cc1ccccc1S(=O)(=O)NC(=O)C1(C)CCN1C(=O)CC(c1ccccc1)c1ccccc1 (centres undefined),.,.,-,.,5.8µM,5.8µM
COc1ccc(CNC(NC(=O)c2ccccc2)(C(F)(F)F)C(F)(F)F)cc1,?,-,-,10µM,?,?
Cc1nnc(NC(=O)CN2CCN(c3cccc(C)c3C)CC2)s1,.,.,-,.,.,.
O=C(O)C1CC=CCC1C(=O)Nc1ccccc1Cl (centres undefined),-,?,-,-,23µM,?
O=C(Nc1nnc(-c2ccccc2)o1)C1CCCCC1,3.5µM,?,-,7.9µM,?,?
O=C(C1CC1)N1CCc2cc(Br)cc(S(=O)(=O)N3CCN(c4ccccc4)CC3)c21,.,.,-,.,-,-
COc1ccc(CCNC(=O)c2ccc3c(c2)N(Cc2ccc(Cl)cc2)C(=O)c2ccccc2S3)cc1OC,.,.,-,.,16µM,?
COc1ccc2c(=O)c3c(=O)n(CCc4ccccc4)c(C(C)C)nc3oc2c1,-,-,?,-,15µM,26µM
CN(C)Cc1cc(C[C@@H]2C[C@H](NC(=O)CC(C)(C)C)C2(C)C)no1,.,.,-,.,.,.
CN1OC[C@@H]2CN(C(=O)CCc3ccccc3)[C@H](c3cccc(-c4ccccc4)c3)C[C@@H]21,.,.,?,.,?,26µM
O=C(NCCCO)C(O)(c1ccccc1)c1ccccc1,.,.,-,.,.,.
COc1ccccc1/C=C1\SC(N2CCC(C)CC2)=NC1=O,-,-,-,-,23µM,?
